Where “and” joins values, the source holds several entries; their conditions need not be identical. Equal entries are not always repeated. This is part of a sample that, as a whole, favours compounds with a hit. Of some 83,000 tested, about 20% had one in any assay.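 Plates (96-well) were seeded with cells, treated with compound at one concentration, and incubated for 48 hours before percent growth was determined.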 Calls of active or inactive are those of the source. Rule for the calls: active = growth percent below 10; inactive = the rest.

Our source for the growth values is PubChem BioAssay (NCI).

Holding throughout (test): NCI-60 one-dose screen, 48 h (100 = growth as untreated, 0 = no growth, -100 = all killed)
One test deals with SR leukemia. The conditions noted are these: 10 µM unless noted.
A further test concerns RPMI-8226 leukemia. The conditions noted are these: 10 µM unless noted.
The test system of another test is OVCAR-8 ovarian. To be noted: 10 µM unless noted.
Another test has as its system OVCAR-4 ovarian. The conditions noted are these: 10 µM unless noted.
Another test relates to SK-OV-3 ovarian. To be noted: 10 µM unless noted.
A further test relates to IGROV1 ovarian. The conditions noted are these: 10 µM unless noted.
The subject of a further test is OVCAR-3 ovarian. The conditions noted are these: 10 µM unless noted.
The test system of a further test is HS 578T breast. To be noted: 10 µM unless noted.
In the next test the test system is NCI/ADR-RES ovarian. The conditions noted are these: 10 µM unless noted.
The next test relates to T-47D breast. The conditions noted are these: 10 µM unless noted.
The subject of a further test is BT-549 breast. To be noted: 10 µM unless noted.
A further test relates to MDA-MB-435 melanoma. The conditions noted are these: 10 µM unless noted.
The subject of another test is SW-620 colon. To be noted: 10 µM unless noted.
Another test relates to MCF7 breast.
Another test concerns HCT-116 colon. The conditions noted are these: 10 µM unless noted.
A further test has as its system HCC-2998 colon. The conditions noted are these: 10 µM unless noted.
Another test relates to KM12 colon. To be noted: 10 µM unless noted.
In a further test the test system is OVCAR-5 ovarian. To be noted: 10 µM unless noted.

With `CCOC(=O)CCCn1c(-c2ccccc2)cc(-c2ccccc2)c(C#N)c1=O`, the growth in the test on SR leukemia was 63.7% (inactive); with RPMI-8226 leukemia, 87.2% (inactive); in the test on OVCAR-8 ovarian it was 85.6% (inactive); with OVCAR-4 ovarian, 94.8% (inactive); with SK-OV-3 ovarian it was 100% (inactive); with IGROV1 ovarian it was 77.2% (inactive). Also, the growth in the test on OVCAR-3 ovarian was 103% (inactive); in the test on HS 578T breast, 67.8% (inactive); in the test with NCI/ADR-RES ovarian, 72% (inactive); with T-47D breast it was 93.6% (inactive); in the test on BT-549 breast it was 93.9% (inactive); in the test with MDA-MB-435 melanoma, 50% (inactive). The growth is 88.3% (inactive) in the test on SW-620 colon; 89.6% (inactive) with MCF7 breast (10 µM unless noted); 75.5% (inactive) in the test on HCT-116 colon; 98.2% (inactive) in the test with HCC-2998 colon; 83.4% (inactive) in the test on KM12 colon.
`Cc1ccc(/C=C(\C#N)c2cc3ccccc3[nH]2)cc1`: the growth with SR leukemia is 16.2% (inactive); with RPMI-8226 leukemia, 60.2% (inactive); in the test with OVCAR-8 ovarian, 63% (inactive); in the test on OVCAR-4 ovarian, 71.6% (inactive); with SK-OV-3 ovarian, 67.1% (inactive); in the test on IGROV1 ovarian, 55.3% (inactive). Besides, the growth in the test with OVCAR-3 ovarian is 29.7% (inactive); in the test with HS 578T breast it was 61.9% (inactive); in the test on NCI/ADR-RES ovarian it was 16.1% (inactive); with T-47D breast, 36.1% (inactive); in the test on BT-549 breast it was 56.9% (inactive); with MDA-MB-435 melanoma it was -5.1% (active). Besides, the growth with SW-620 colon is 16.4% (inactive); with MCF7 breast (10 µM unless noted), 22.4% (inactive); in the test on HCT-116 colon it was 32.5% (inactive); with HCC-2998 colon it was 65.9% (inactive).
In the case of `NS(=O)(=O)c1ccc(C(=O)N=Nc2c(O)[nH]c3c(F)cccc23)cc1`, the growth in the test on SR leukemia was 103% (inactive); with RPMI-8226 leukemia, 106% (inactive); in the test on OVCAR-8 ovarian, 96.7% (inactive); in the test on OVCAR-4 ovarian, 102% (inactive); with SK-OV-3 ovarian it was 109% (inactive); with IGROV1 ovarian, 99.5% (inactive). Besides, the growth in the test on OVCAR-3 ovarian was 117% (inactive); in the test on HS 578T breast, 103% (inactive); in the test on NCI/ADR-RES ovarian, 100% (inactive); in the test with T-47D breast it was 97% (inactive); in the test on BT-549 breast, 99.7% (inactive); in the test on SW-620 colon it was 100% (inactive). The growth in the test on MCF7 breast (10 µM unless noted) is 96.4% (inactive); in the test with HCT-116 colon, 103% (inactive); in the test with HCC-2998 colon, 106% (inactive); in the test with KM12 colon, 107% (inactive).
Turning to `Cc1ccc(Cc2cnc(NC(=O)c3cc(C)oc3C)s2)cc1`, the growth was 29.7% (inactive) in the test on SR leukemia; 73.6% (inactive) with RPMI-8226 leukemia; 87.7% (inactive) in the test with OVCAR-8 ovarian; 70.2% (inactive) in the test with OVCAR-4 ovarian; 84.3% (inactive) in the test with SK-OV-3 ovarian; 62% (inactive) in the test on IGROV1 ovarian. The growth is 81.4% (inactive) with OVCAR-3 ovarian; 82.9% (inactive) in the test on HS 578T breast; 67.4% (inactive) in the test with NCI/ADR-RES ovarian; 58.3% (inactive) in the test on T-47D breast; 74% (inactive) with BT-549 breast; 4.22% (active) with MDA-MB-435 melanoma. The growth was 51.6% (inactive) with SW-620 colon; 32% (inactive) with MCF7 breast (10 µM unless noted); 72.4% (inactive) with HCT-116 colon; 89.3% (inactive) in the test with HCC-2998 colon; 38.4% (inactive) in the test on KM12 colon.
On to `CC(=O)c1c(C)nc(SCC(=O)Nc2ccc(Cl)cc2)n1-c1ccc(Cl)cc1`, for which the growth in the test with SR leukemia is 90.6% (inactive); in the test with RPMI-8226 leukemia it was 71.1% (inactive); with OVCAR-8 ovarian, 89.3% (inactive); with OVCAR-4 ovarian, 102% (inactive); with SK-OV-3 ovarian it was 85.9% (inactive); with IGROV1 ovarian it was 97.9% (inactive). In addition, the growth in the test on OVCAR-3 ovarian is 99.4% (inactive); in the test on HS 578T breast, 79.4% (inactive); in the test with NCI/ADR-RES ovarian, 89.2% (inactive); in the test on T-47D breast, 72.1% (inactive); in the test on BT-549 breast, 92.1% (inactive); with MDA-MB-435 melanoma, 89.6% (inactive). For the same compound, the growth in the test with SW-620 colon is 87.6% (inactive); in the test on MCF7 breast (10 µM unless noted), 82.9% (inactive); in the test with HCT-116 colon, 67.7% (inactive); in the test on HCC-2998 colon it was 102% (inactive); with KM12 colon, 98.5% (inactive).
As to `COCCn1cc(-c2csc(-c3cn(C)c4ccc(F)cc34)n2)c2cccnc21`, the growth in the test on SR leukemia was 33.8% (inactive); in the test on RPMI-8226 leukemia, 67.7% (inactive); in the test on OVCAR-8 ovarian it was 71.3% (inactive); with OVCAR-4 ovarian it was 47.8% (inactive); in the test on SK-OV-3 ovarian, 92.6% (inactive); in the test on IGROV1 ovarian it was 93.9% (inactive). Also, the growth in the test on OVCAR-3 ovarian was 76% (inactive); with HS 578T breast, 63.1% (inactive); in the test with NCI/ADR-RES ovarian, 58.6% (inactive); in the test on T-47D breast, 25.2% (inactive); in the test with BT-549 breast it was 63.8% (inactive); in the test on SW-620 colon, 37.6% (inactive). The growth in the test with MCF7 breast (10 µM unless noted) was 25.9% (inactive); with HCT-116 colon, 75.5% (inactive); with HCC-2998 colon, 49.6% (inactive); with KM12 colon it was 40% (inactive).
`O=C(/C=C/c1cccs1)Nc1ncc(Cc2ccc(Cl)c(Cl)c2)s1`: the growth in the test on SR leukemia is 32.7% (inactive); in the test on RPMI-8226 leukemia, 78.1% (inactive); with OVCAR-8 ovarian it was 72.7% (inactive); in the test with OVCAR-4 ovarian, 66.6% (inactive); in the test with SK-OV-3 ovarian, 68.8% (inactive); with IGROV1 ovarian, 64.1% (inactive). Also, the growth with OVCAR-3 ovarian is 40.4% (inactive); with HS 578T breast, 62.4% (inactive); in the test on NCI/ADR-RES ovarian it was 60.3% (inactive); in the test on T-47D breast, 49% (inactive); in the test on BT-549 breast, 80.9% (inactive); in the test with MDA-MB-435 melanoma, -23.2% (active). The growth in the test on SW-620 colon was 37.5% (inactive); with MCF7 breast (10 µM unless noted), 26.8% (inactive); with HCT-116 colon it was 45.2% (inactive); in the test with HCC-2998 colon, 53.8% (inactive); with KM12 colon, 22% (inactive).
Consider `CC[C@]12CN3CCc4c([nH]c5ccccc45)[C@@](C(=O)OC)(c4cc5c(cc4OC)N(C)[C@H]4[C@@](O)(C(=O)OC)[C@H](OC(C)=O)[C@]6(CC)C=CCN7CC[C@]54[C@@H]76)CC(C3)[C@H]1O2` (some centres not stated), for which the growth is 14.4% (inactive) in the test with SR leukemia; 20.5% (inactive) in the test on RPMI-8226 leukemia; 7.27% (active) in the test on OVCAR-8 ovarian; 49% (inactive) in the test on OVCAR-5 ovarian; 28% (inactive) in the test on OVCAR-4 ovarian; 22.1% (inactive) in the test on SK-OV-3 ovarian. The growth in the test on OVCAR-3 ovarian is -60.4% (active); in the test on HS 578T breast, -25.1% (active); in the test on NCI/ADR-RES ovarian, 82% (inactive); in the test on T-47D breast it was 54.8% (inactive); in the test with BT-549 breast it was -26% (active); with MDA-MB-435 melanoma it was -43.8% (active). For the same compound, the growth is 17.1% (inactive) in the test with SW-620 colon; 15.7% (inactive) in the test on MCF7 breast (10 µM); 35.1% (inactive) and -19% (active) in the test with MCF7 breast (100 µM); 0.479% (active) with HCT-116 colon; -14.6% (active) in the test with HCC-2998 colon; -17.6% (active) in the test on KM12 colon.
With `COc1ccc(Oc2nc(Nc3ccc(N4CCOCC4)cc3)ncc2NC(=O)c2cc(OC)cc(OC)c2)cc1`, the growth in the test on SR leukemia is 34.7% (inactive); with RPMI-8226 leukemia, 53.2% (inactive); in the test on OVCAR-8 ovarian, 92.1% (inactive); in the test on OVCAR-4 ovarian, 81.3% (inactive); in the test with SK-OV-3 ovarian, 102% (inactive); with IGROV1 ovarian, 83.8% (inactive). Further, the growth is 83.5% (inactive) in the test with OVCAR-3 ovarian; 76.7% (inactive) in the test on HS 578T breast; 81.6% (inactive) in the test with NCI/ADR-RES ovarian; 93.6% (inactive) in the test with T-47D breast; 90.1% (inactive) in the test with BT-549 breast; 40.4% (inactive) in the test on MDA-MB-435 melanoma. Besides, the growth was 71.4% (inactive) in the test on SW-620 colon; 76.9% (inactive) in the test with MCF7 breast (10 µM unless noted); 87.9% (inactive) with HCT-116 colon; 98.4% (inactive) in the test on HCC-2998 colon; 79.3% (inactive) in the test on KM12 colon.
In the case of `Nc1ccc(-c2ccc(N)c(Br)c2)cc1Br`, the growth is 20.7% (inactive) in the test on SR leukemia; 29% (inactive) with RPMI-8226 leukemia; 59.2% (inactive) with OVCAR-8 ovarian; 75.5% (inactive) in the test on OVCAR-4 ovarian; 64.4% (inactive) with SK-OV-3 ovarian; 47% (inactive) with IGROV1 ovarian. Further, the growth with OVCAR-3 ovarian is 51.4% (inactive); in the test on HS 578T breast, 79.5% (inactive); in the test with NCI/ADR-RES ovarian, 29.2% (inactive); in the test with BT-549 breast, 34% (inactive); with MDA-MB-435 melanoma it was 1.83% (active); in the test with SW-620 colon, 47% (inactive). Besides, the growth was 17.9% (inactive) with MCF7 breast (10 µM unless noted), 23.6% (inactive) in the test on HCT-116 colon, 64.6% (inactive) in the test with HCC-2998 colon and 37.3% (inactive) with KM12 colon.
